Consider nine compounds from PubChem BioAssay (NCI).

The panel holds about 83,000 compounds, 20% with a hit somewhere; the sample as a whole holds those more often.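 Method: cells in 96-well plates; compound added at one concentration; 48 h incubation; percent growth measured; values under 10 scored active.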 A number with no mark means an inactive call. Active and inactive are the calls of the source.

Experiment in all cases: NCI-60 one-dose screen, 48 h (100 = growth as untreated, 0 = no growth, -100 = all killed)
Test [1] concerns DU-145 prostate. To be noted: 10 µM unless noted.
Test [2] relates to K-562 leukemia. To be noted: 10 µM unless noted.
The subject of test [3] is MALME-3M melanoma. To be noted: 10 µM unless noted.
Test [4] concerns MDA-MB-231 breast. To be noted: 10 µM unless noted.
In test [5] the test system is RXF 393 renal. To be noted: 10 µM unless noted.
In test [6] the test system is SF-268 CNS. To be noted: 10 µM unless noted.
In test [7] the test system is SF-539 CNS. As to conditions: 10 µM unless noted.
Test [8] has as its system UACC-257 melanoma. As to conditions: 10 µM unless noted.
The test system of test [9] is M14 melanoma. To be noted: 10 µM unless noted.
Test [10] relates to HCT-15 colon. As to conditions: 10 µM unless noted.
Test [11] deals with HT29 colon. As to conditions: 10 µM unless noted.
Test [12] relates to SNB-75 CNS. To be noted: 10 µM unless noted.
The subject of test [13] is SNB-19 CNS. To be noted: 10 µM unless noted.
The subject of test [14] is U251 CNS. To be noted: 10 µM unless noted.
Test [15] relates to PC-3 prostate. To be noted: 10 µM unless noted.
For test [16], the system named is SK-MEL-5 melanoma. As to conditions: 10 µM unless noted.
Test [17] deals with UACC-62 melanoma. To be noted: 10 µM unless noted.
Test [18] has as its system LOX IMVI melanoma. To be noted: 10 µM.
For test [19], the system named is SK-MEL-28 melanoma. To be noted: 10 µM unless noted.
Test [20] deals with SF-295 CNS. To be noted: 10 µM unless noted.

Consider `Nc1nc(N)c2cc(Sc3cccc(C(F)(F)F)c3)ccc2n1`, for which the growth was 28.6% in [1]; 8.39% (active) in test [2]; 31.5% in [3]; 45.3% in test [4]; 42.8% in test [5]; 29.5% in test [6]. Also, the growth in test [7] is 28.6%; in test [8] it was 27.4%; in [9], 13.6%; in [10] it was 24.3%; in test [11], 14.5%; in test [12] it was 42.7%. Besides, the growth was 34.6% in test [13]; 19.2% in test [14]; 28.3% in [15]; 21.4% in test [16]; 30.3% in test [17]; 17.4% in test [18]. In [19], the growth was 58.4%.

As for `Oc1ccc(Cl)cc1Cc1cc(Cl)ccc1O`, the growth is 38.2% in test [1]; 21.1% in test [2]; 16.3% in [3]; 23.3% in test [4]; 50.4% in test [5]; 22.5% in test [6]. Also, the growth was 41.3% in test [20]; 41.6% in test [8]; 25.2% in test [9]; 13.7% in test [10]; 86.3% in [11]; 48.3% in [12]. For the same compound, the growth is 41.5% in test [13]; 34.8% in test [14]; 23.9% in [15]; 9.09% (active) in test [16]; 42.9% in test [18].

As for `Cc1cc(C(N)=O)cc(C)c1C(=O)OCCCl`, the growth is 99.2% in test [1]; 93.6% in [2]; 101% in test [3]; 105% in [4]; 117% in test [5]; 95% in test [6]. The growth in [20] was 99.7%; in test [7], 101%; in test [10], 111%; in test [11] it was 106%; in [12] it was 100%; in [13] it was 109%. Besides, the growth was 96.9% in test [14]; 96.8% in test [15]; 101% in test [16]; 102% in test [17]; 97.5% in test [18]; 110% in test [19].

Consider `O=C(c1ccccc1)C(Br)[N+](=O)[O-]` (centres undefined), for which the growth is 105% in test [1]; 25.8% in test [2]; 54.4% in [3]; 93.2% in test [4]; 117% in test [5]; 102% in test [6]. The growth is 101% in [20]; 79% in test [8]; 84.3% in test [9]; 78.1% in test [10]; 90.5% in test [11]; 86.3% in [12]. For the same compound, the growth is 102% in test [13]; 89.4% in [15]; 89.8% in test [17]; 80.5% in test [18]; 106% in [19].

Take `O=C1C=CC(=O)N1c1ccccc1`: the growth is 109% in test [1]; 52.6% in [2]; 101% in [3]; 78.6% in [4]; 88.7% in test [5]; 112% in test [6]. Further, the growth was 100% in [7]; 96.9% in test [8]; 94.2% in [9]; 103% in test [11]; 106% in [13]; 94.1% in test [14]. Besides, the growth in test [16] is 106%; in test [17], 93.2%; in test [19], 117%.

In the case of `CCC1C[N+]2=C(c3cc(OC)c(OC)cc3CC2)c2c1cc1n2CCc2cc(OC)c(OC)cc2-1` (centres undefined), the growth in [1] was 49%; in test [2], 21.5%; in [3] it was 29.9%; in test [4], 46.1%; in test [5], 88.7%; in test [6], 33.3%. Besides, the growth in test [20] is 63.6%; in test [7], 31.9%; in test [10], 87.9%; in [11], 41%; in test [12], 24.5%; in test [13] it was 33.8%. Moreover, the growth is 22.7% in test [14]; 17.4% in test [15]; -46.8% (active) in test [16]; 18.7% in test [17]; 41.7% in [18].

Regarding `C/C(=N\NC(=S)N1CC2CCC(CC2)C1)c1ccccn1`, the growth is 19.4% in [1]; 3.3% (active) in [2]; -1.66% (active) in [3]; 15.7% in test [4]; -7.47% (active) in test [5]; 15.5% in test [6]. Besides, the growth in test [7] was 3.7% (active); in [8], 5.97% (active); in test [10] it was 18.4%; in test [11], 6.46% (active); in test [12] it was 33.8%; in [13], 11.7%. Moreover, the growth in test [14] was 5.52% (active); in [15], -4.47% (active); in [16], -68.3% (active); in test [17] it was -36.7% (active); in test [18], 4.04% (active); in test [19] it was 37.9%.

Take `Cc1nc(Sc2nc3ccc([N+](=O)[O-])cc3s2)sc1C`: the growth is 31.1% in [1]; 3.13% (active) in [2]; -14.3% (active) in [3]; -15.6% (active) in test [4]; -2.1% (active) in [5]; 18.7% in test [6]. For the same compound, the growth in test [20] was 82.1%; in test [8], 36.8%; in test [9], 11.5%; in test [10] it was -21.2% (active); in [11], 10.2%; in test [12], 53.1%. In addition, the growth is 35.4% in test [13]; 23% in test [15]; 41.1% in test [16]; -15.4% (active) in test [17]; -46.4% (active) in [18].

In the case of `CN1CSC(=S)N(Cc2ccccc2)C1`, the growth in test [1] was 110%; in test [2], 49.9%; in [3], 99.3%; in test [4] it was 90.7%; in test [5], 83.1%; in test [6] it was 105%. The growth in [20] is 106%; in test [8] it was 84.3%; in test [9] it was 92%; in [10] it was 84.8%; in test [11], 24.9%; in [12] it was 98.1%. Further, the growth was 95.5% in test [13], 95.4% in test [15], 85.8% in [17] and 11.3% in test [18].
